# Where “and” joins values, the source holds several entries; their conditions need not be identical. Identical values can stand only once. The panel holds about 83,000 compounds, 20% with a hit somewhere; the sample as a whole holds those more often.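 Values shown are percent growth following 48 h exposure of cells in 96-well plates to a single concentration of compound; below 10 was considered active.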 Calls of active or inactive are those of the source.
# Experiments:
# Assay in all cases: NCI-60 one-dose screen, 48 h (100 = growth as untreated, 0 = no growth, -100 = all killed)
# SK-MEL-2 melanoma = settings: 10 µM
# EKVX NSCLC = settings: 10 µM
# SN12C renal = settings: 10 µM
# TK-10 renal = system: TK-10 renal
# ACHN renal = settings: 10 µM
# CAKI-1 renal = settings: 10 µM
# A498 renal = settings: 10 µM
# CCRF-CEM leukemia = settings: 10 µM
# MOLT-4 leukemia = settings: 10 µM
# UO-31 renal = settings: 10 µM
SMILES,growth (SK-MEL-2 melanoma),growth (EKVX NSCLC),growth (SN12C renal),growth (TK-10 renal; 10 µM unless noted),growth (ACHN renal),growth (CAKI-1 renal),growth (A498 renal),growth (CCRF-CEM leukemia),growth (MOLT-4 leukemia),growth (UO-31 renal),growth (TK-10 renal; 10 µM),growth (TK-10 renal; 100 µM)
Cc1cc2nc(CC(=O)c3ccccc3)c(=O)[nH]c2cc1C,102% (inactive),55.5% (inactive),93.8% (inactive),149% (inactive),93.8% (inactive),76.2% (inactive),127% (inactive),88.5% (inactive),89% (inactive),–,–,–
CC(=O)Cc1ccc(-c2ccccc2)cc1,102% (inactive),–,86.3% (inactive),101% (inactive),108% (inactive),104% (inactive),89% (inactive),102% (inactive),117% (inactive),84.8% (inactive),–,–
Cc1cc2ccccc2c(O)c1C#N,112% (inactive),108% (inactive),95.3% (inactive),110% (inactive),99.1% (inactive),115% (inactive),107% (inactive),104% (inactive),108% (inactive),–,–,–
CC1(C(=O)O)NC(C(=O)O)Cc2c1[nH]c1ccccc21 (stereo unspecified),93.7% (inactive),–,95.8% (inactive),108% (inactive),102% (inactive),96.5% (inactive),91.8% (inactive),82.8% (inactive),88.8% (inactive),79.5% (inactive),–,–
CCOC(=O)c1cc(/C=C/c2ccc(Cl)cc2Cl)on1,109% (inactive),45.2% (inactive),70.8% (inactive),155% (inactive),2.04% (active),42.9% (inactive),133% (inactive),19% (inactive),32.5% (inactive),–,–,–
N#CSc1cc(S(N)(=O)=O)ccc1N,104% (inactive),115% (inactive),101% (inactive),106% (inactive),112% (inactive),124% (inactive),118% (inactive),–,84.5% (inactive),–,–,–
O=S(=O)(Cc1ccccc1)c1ccccc1,114% (inactive),–,104% (inactive),102% (inactive),111% (inactive),107% (inactive),101% (inactive),105% (inactive),108% (inactive),102% (inactive),–,–
Cc1ccc(C)n1-c1ccsc1C(=O)NNC(=O)C(Cl)Cl,106% (inactive),92.5% (inactive),98.6% (inactive),112% (inactive),104% (inactive),93.3% (inactive),101% (inactive),85.3% (inactive),118% (inactive),–,–,–
O=[N+]([O-])c1ccc(-c2noc(-c3cccs3)n2)cc1,106% (inactive),66.1% (inactive),83.5% (inactive),101% (inactive),60.2% (inactive),77.8% (inactive),88.6% (inactive),93.6% (inactive),81.5% (inactive),–,–,–
CN(C)CCN(C)CC(C)(C)C(=O)/C=C/c1ccc(Cl)cc1,-25.6% (active),-19.1% (active),2.97% (active),0.991% (active),-27.3% (active),8.74% (active),10.4% (inactive),-9.31% (active),-14.7% (active),–,–,–
O=P(O)(O)OCC(O)CO (stereo unspecified),117% (inactive),–,98.5% (inactive),110% (inactive),101% (inactive),104% (inactive),108% (inactive),100% (inactive),103% (inactive),98.7% (inactive),–,–
CC(=O)CC(=O)N(C)C,106% (inactive),93.5% (inactive),97% (inactive),98.4% (inactive),103% (inactive),88.3% (inactive),102% (inactive),73.7% (inactive),120% (inactive),–,–,–
c1c(-c2cc(C3CC3)[nH]n2)n[nH]c1C1CC1,104% (inactive),76.6% (inactive),102% (inactive),106% (inactive),99.3% (inactive),97.6% (inactive),97.6% (inactive),67% (inactive),95.2% (inactive),–,–,–
Cc1ccc(C(=O)c2ccccc2)c(C)c1,108% (inactive),105% (inactive),99.2% (inactive),109% (inactive),103% (inactive),121% (inactive),104% (inactive),–,116% (inactive),–,–,–
CC(=O)C1CCCCC1,106% (inactive),–,97.5% (inactive),99.5% (inactive),97.3% (inactive),90.8% (inactive),99.1% (inactive),–,–,92.8% (inactive),–,–
CC(C)OC(C(=O)O)c1ccccc1 (stereo unspecified),110% (inactive),108% (inactive),93.5% (inactive),98.4% (inactive),97.2% (inactive),101% (inactive),107% (inactive),91.9% (inactive),125% (inactive),–,–,–
Cc1ncc(C#N)c(N)n1,106% (inactive),–,103% (inactive),109% (inactive),121% (inactive),92.9% (inactive),87.1% (inactive),126% (inactive),102% (inactive),85.7% (inactive),–,–

SMILES,growth (SK-MEL-2 melanoma),growth (EKVX NSCLC),growth (SN12C renal),growth (TK-10 renal; 10 µM unless noted),growth (ACHN renal),growth (CAKI-1 renal),growth (A498 renal),growth (CCRF-CEM leukemia),growth (MOLT-4 leukemia),growth (UO-31 renal),growth (TK-10 renal; 10 µM),growth (TK-10 renal; 100 µM)
Nc1nc2c(c(-c3nc(N)nc4c3CCc3ccccc3-4)n1)CCc1ccccc1-2,134% (inactive),89.9% (inactive),102% (inactive),131% (inactive),95.1% (inactive),76.9% (inactive),125% (inactive),107% (inactive),115% (inactive),–,–,–
CC(C)=C(NC(=O)c1ccccc1)C(=O)O,98.3% (inactive),118% (inactive),–,106% (inactive),106% (inactive),103% (inactive),90.5% (inactive),7.71% (active),12.1% (inactive),101% (inactive),–,–
c1cc2cccc3c4cccc5cccc(c(c1)c23)c54,98.7% (inactive),104% (inactive),98.6% (inactive),102% (inactive),102% (inactive),–,116% (inactive),103% (inactive),105% (inactive),–,–,–
NC(CSC(c1ccccc1)(c1ccccc1)c1ccccc1)C(=O)O (stereo unspecified),-15.7% (active),–,53.6% (inactive),59.3% (inactive),57.5% (inactive),31% (inactive),48.5% (inactive),9.95% (active),38.4% (inactive),54.3% (inactive),–,–
COc1cc2c3cc1Oc1c(OC)c(OC)cc4c1C(Cc1ccc(O)c(c1)Oc1ccc(cc1)CC3N(C)CC2)N(C)CC4 (stereo unspecified),-16% (active),–,16.9% (inactive),–,18.9% (inactive),–,21.4% (inactive),2.18% (active),-3.59% (active),2.84% (active),4.81% (active),96% (inactive) and -100% (active)
O=C(Cc1nc2ccc([N+](=O)[O-])cc2nc1CC(=O)c1ccccc1)c1ccccc1,103% (inactive),55.8% (inactive),75% (inactive),104% (inactive),57% (inactive),62.9% (inactive),132% (inactive),40.5% (inactive),54.2% (inactive),–,–,–
Clc1ccc(-c2nnc(-c3cccc4ccccc34)o2)cc1,96.4% (inactive),34% (inactive),–,95.3% (inactive),90% (inactive),81.6% (inactive),–,–,104% (inactive),41.4% (inactive),–,–
Cc1ccc(C(=O)NC2c3ccccc3Oc3ccccc32)cc1,66.4% (inactive),64.6% (inactive),–,54.4% (inactive),40% (inactive),64.9% (inactive),43.5% (inactive),56.7% (inactive),45.5% (inactive),34.4% (inactive),–,–
c1ccc(/C(=N\N=C(/c2ccccc2)c2cccs2)c2cccs2)cc1,89.1% (inactive),98% (inactive),–,104% (inactive),89.8% (inactive),89.9% (inactive),102% (inactive),–,91.9% (inactive),71.2% (inactive),–,–
CCCCC1(CC)COC(CCC)OC1 (stereo unspecified),104% (inactive),93.1% (inactive),97.6% (inactive),101% (inactive),99.2% (inactive),84.2% (inactive),127% (inactive),102% (inactive),103% (inactive),–,–,–
COc1cccc(/C=N/NC(=S)NC2CC3CCC2C3)c1O (stereo unspecified),69% (inactive),–,57.9% (inactive),88.3% (inactive),32.1% (inactive),38.2% (inactive),51.9% (inactive),29.1% (inactive),44.8% (inactive),21.8% (inactive),–,–
COC(=O)C(C)Oc1ccc(OC#N)cc1 (stereo unspecified),110% (inactive),99.8% (inactive),91.8% (inactive),107% (inactive),101% (inactive),86.5% (inactive),107% (inactive),102% (inactive),73.7% (inactive),–,–,–
CCCC(C)OCC(=O)O (stereo unspecified),104% (inactive),–,103% (inactive),119% (inactive),102% (inactive),97.5% (inactive),103% (inactive),101% (inactive),95% (inactive),86.6% (inactive),–,–
O=C1OC(=O)C2C1C1(Cl)C(Cl)=C(Cl)C2(Cl)C2C(=O)OC(=O)C21 (stereo unspecified),88.7% (inactive),–,105% (inactive),93% (inactive),105% (inactive),106% (inactive),107% (inactive),–,105% (inactive),84.4% (inactive),–,–
O=C(O)COCC(=O)O,107% (inactive),–,102% (inactive),124% (inactive),103% (inactive),97.5% (inactive),110% (inactive),101% (inactive),99.1% (inactive),91.4% (inactive),–,–
Cc1c(O)cnc2nn(-c3ccccc3)c(=N)n12,94.7% (inactive),–,97.7% (inactive),109% (inactive),96.7% (inactive),102% (inactive),106% (inactive),–,104% (inactive),94.5% (inactive),–,–
COc1cc(C2c3cc4c(cc3C3OC(=O)C2C3CO)OCO4)cc(OC)c1OC (stereo unspecified),7.33% (active),–,23.8% (inactive),49.6% (inactive),24.9% (inactive),37.4% (inactive),-7.83% (active),-7.15% (active),-9.4% (active),38.2% (inactive),–,–

# — PubChem BioAssay (NCI)
